Measurements published in paper PMC4242493, “Sequence specificity incompletely defines the genome-wide occupancy of Myc”.
In all, about 33,000 sequences were measured (“normalized occupancy”: median about 0.075, highest 2% from about 0.095 on). This is one part of a sample in which the highest values are shown more often than they occur.

Target: MaxL homodimer (Homo sapiens, UniProt P61244 1-160)
Assay: universal protein-binding microarray (PBM); PBS-based mixture, 10 nM His-tagged protein dimer, 2% milk, 200 ng/uL BSA, 50 ng/uL salmon testes DNA, 0.02% TX-100; detection with Alexa 488 anti-His antibody;; high values mean tight binding
Conditions: protein: recombinant; tags: C-terminal His-tag (pET21a); chain copies: 2; dsDNA, one strand shown
Method in brief: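 Agilent 4 x 44 K arrays carrying the 'all 10-mer' universal design were incubated with His-tagged protein dimer at 10 nM. Protein that bound was tagged using fluorophore-conjugated anti-His antibody at 10 ng/μL, and a GenePix 4400A scanned the arrays to give an intensity for every 8-mer. Each binding occupancy value expresses an intensity relative to the top-ranked intensity.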

MaxL homodimer, sequence (P61244 whole entry): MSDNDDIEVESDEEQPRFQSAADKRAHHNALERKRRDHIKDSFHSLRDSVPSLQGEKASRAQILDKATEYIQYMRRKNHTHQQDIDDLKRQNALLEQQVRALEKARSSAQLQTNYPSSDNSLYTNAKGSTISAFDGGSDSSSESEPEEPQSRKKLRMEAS

| Sequence | binding signal [normalized occupancy] |
| --- | --- |
| AGCATGTG | 0.164 |
| CATGGGAA | 0.0896 |
| ATAGAATC | 0.0826 |
| CATGAGGA | 0.106 |
| ATGCATTC | 0.0908 |
| ATGCCCAG | 0.0765 |
| ATTCCAAT | 0.0727 |
| AAGCGTGG | 0.121 |
| AGGTGGTA | 0.0821 |
| AAGTGCAT | 0.085 |
| CCCTCCTC | 0.0734 |
| CATGCGAC | 0.109 |
| ACATAGAA | 0.0839 |
| CCCGTCCC | 0.0747 |
| GCATGGCA | 0.102 |
| AATGCGTA | 0.0846 |
| GCGTGAGA | 0.0965 |
| ACAAAGGG | 0.0742 |
| CGTGTGCC | 0.0918 |
| AATGCACA | 0.0785 |
| CCGTGAAG | 0.0739 |
| GAAGGTGC | 0.0733 |
| GAGGCCCC | 0.0733 |
| AGCCTCTC | 0.0729 |
| CATCCCCG | 0.0773 |
| ACGGCGTA | 0.0728 |

| Sequence | binding signal [normalized occupancy] |
| --- | --- |
| AAGACTAT | 0.0779 |
| AACCCGTG | 0.0816 |
| AACACGAG | 0.11 |
| GGTAACGA | 0.0778 |
| AACCACAC | 0.0854 |
| AAGTAGGA | 0.0726 |
| ACGGCATC | 0.0761 |
| ATGTTGTG | 0.0817 |
| AAGACAAG | 0.0722 |
| AATGTTAC | 0.0779 |
| ACTTGTAG | 0.073 |
| GCGTGACC | 0.103 |
| AGATACAC | 0.0831 |
| GGGCATGA | 0.087 |
| AGTAGTAA | 0.0731 |
| AACATGCG | 0.101 |
| CGAAATAC | 0.0768 |
| GACGTGAA | 0.0766 |
| AATGTACG | 0.0761 |
| GGGTGGTA | 0.0821 |
| CGCACTGA | 0.0735 |
| AAGCACGC | 0.0949 |
| CTCTATGA | 0.0732 |
| ACGCCGCG | 0.0773 |
| CCACGTTA | 0.105 |
| AACGCTAC | 0.0825 |

| Sequence | binding signal [normalized occupancy] |
| --- | --- |
| GAACATGA | 0.0904 |
| GTTCCACA | 0.0784 |
| CGCTCTAA | 0.0739 |
| CAATGTGA | 0.0948 |
| ATCCACGG | 0.0796 |
| AACATGCC | 0.089 |
| AGTATGTG | 0.081 |
| CTGCACGC | 0.0997 |
| AACTTATT | 0.0797 |
| ATGTGGTA | 0.0922 |
| CCACATCA | 0.0798 |
| GACATCCC | 0.0774 |
| GATGCACA | 0.0921 |
| CAATCTCG | 0.0753 |
| CCAGAATC | 0.0733 |
| GGCCACGA | 0.0815 |
| ACCATGGG | 0.0927 |
| ACCATCCT | 0.0757 |
| CTTCTTTA | 0.075 |
| CACGAGTG | 0.0961 |
| AACGTGCA | 0.109 |
| GATATTCC | 0.0765 |
| TGCCCAAA | 0.0731 |
| CAAGGGGC | 0.0772 |
| CAACGTTC | 0.0755 |
| CGCATGGC | 0.127 |

| Sequence | binding signal [normalized occupancy] |
| --- | --- |
| ACAGGCAT | 0.0804 |
| CGCGTGTC | 0.115 |
| CCCCATGC | 0.107 |
| GCGCACTA | 0.0726 |
| CTGGTCAC | 0.0773 |
| CAATGCTC | 0.0774 |
| CGGTGGAA | 0.0725 |
| ACCAAGGC | 0.0726 |
| ACATGGAA | 0.0918 |
| ACCTCTAT | 0.0776 |
| CAACGTAA | 0.0776 |
| CATGGTCA | 0.0991 |
| GCCCCACA | 0.0784 |
| AACGTGGA | 0.115 |
| CTCGTGAA | 0.0894 |
| GCAAGCCA | 0.0722 |
| CGCGCGCC | 0.0783 |
| AGAATGTC | 0.0744 |
| GATCATGA | 0.0863 |
| GCGACTCA | 0.0767 |
| AGGTGTTG | 0.0828 |
| CTCATTCC | 0.0776 |
| ACGCGTGG | 0.139 |
| AAACGTAA | 0.0743 |
| TCCACGCA | 0.0885 |
| CTAACATC | 0.0796 |

| Sequence | binding signal [normalized occupancy] |
| --- | --- |
| CCGTGCTA | 0.0812 |
| ACATGCCG | 0.103 |
| CAAGTCGC | 0.0719 |
| ATAACATA | 0.0882 |
| CACCCATC | 0.0827 |
| CATGCTGG | 0.125 |
| GAGCACGC | 0.094 |
| CCGTGTAA | 0.0797 |
| CAGCGTCA | 0.0719 |
| GCTTCTTA | 0.0746 |
| AGTGCATA | 0.0847 |
| AATGCACC | 0.0777 |
| AAACATGT | 0.0983 |
| CCACATGC | 0.163 |
| GACATGAC | 0.0811 |
| AGATGCAT | 0.0784 |
| GCATGGCC | 0.0963 |
| CTCGTGCA | 0.1 |
| AACTCACT | 0.0726 |
| ACGTGAGA | 0.0981 |
| GAACATAC | 0.0829 |
| AGTATGAG | 0.0766 |
| AGGAGACA | 0.084 |
| GCACCTTA | 0.0768 |
| AGGTGTCG | 0.0793 |
| GTACGTTA | 0.0781 |

| Sequence | binding signal [normalized occupancy] |
| --- | --- |
| CCACCACG | 0.0914 |
| CCGTGGAG | 0.0796 |
| ATGTGGTG | 0.0894 |
| AACGAGAC | 0.075 |
| CTCATGTA | 0.0936 |
| AAAATCTC | 0.0762 |
| CACGCGCA | 0.135 |
| CCGTGGAA | 0.0755 |
| CAGATAAA | 0.078 |
| CATAGGCG | 0.0751 |
| ATGGACTA | 0.0826 |
| AATGTACA | 0.0818 |
| ACGCATTG | 0.0891 |
| CACGGGGC | 0.0863 |
| GATGTTAC | 0.0818 |
| CGAAAGCA | 0.0741 |
| CCCTAATA | 0.0744 |
| ACATGCTA | 0.106 |
| AGCACGCA | 0.0909 |
| TCTCACAA | 0.0786 |
| GTGCTGAA | 0.0776 |
| GGAGAAGA | 0.0765 |
| GAATGTGC | 0.0815 |
| AGCATGTC | 0.1 |
| ACACGCCA | 0.0895 |
| CGTGGTCC | 0.0896 |

| Sequence | binding signal [normalized occupancy] |
| --- | --- |
| CCATGGTA | 0.0851 |
| AGTCACAA | 0.0805 |
| ATAGACCC | 0.0762 |
| CTACTTGA | 0.0752 |
| CGTGACCA | 0.0992 |
| ACGCTGTG | 0.0735 |
| CATATGAA | 0.088 |
| CCGTGTTC | 0.0725 |
| AGTCATGG | 0.0855 |
| CTCAAGTC | 0.0771 |
| GCACGAGC | 0.085 |
| ACATGGTA | 0.104 |
| CACAACCA | 0.0825 |
| GCGATTCC | 0.0814 |
| CCACGGGA | 0.0794 |
| AAGTATAG | 0.0813 |
| AACATCGC | 0.0768 |
| AAACAGTG | 0.0728 |
| GACGTGTA | 0.0816 |
| GACCACCA | 0.0803 |
